Results from PubChem BioAssay (NCI).
About 79,000 compounds went through this panel and 15% of them were active in at least one assay; those are over-represented in the sample as a whole. Activity calls are given as the source filed them. Rule as the data show it: active = growth inhibition above about 70%; inactive = the rest.

Key:
[1] = NCI Yeast Anticancer Drug Screen. Data for the rad52 strain (AID 147);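 also: 0% = growth of vehicle-treated control cultures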; details: S. cerevisiae rad52 mutant growth inhibition, hits give high values
Summary of the method: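 Inhibition of yeast growth, referenced to vehicle controls, was the measured output for a strain with defective DNA damage repair.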

[2] = NCI Yeast Anticancer Drug Screen. Data for the wt1 strain (AID 149);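 also: 0% = growth of vehicle-treated wt1 cultures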; details: S. cerevisiae wt1 strain (SPY 50644) growth inhibition, hits give high values
Summary of the method: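 Compounds are added to wt1 yeast cultures. Growth is then measured. Inhibition is expressed relative to vehicle-treated controls.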

[3] = NCI Yeast Anticancer Drug Screen. Data for the mgt1 strain (AID 153); details: S. cerevisiae mgt1 mutant growth inhibition, hits give high values
Summary of the method: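 In the mgt1 strain, test compounds were added and growth inhibition was determined relative to vehicle-treated controls.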

[4] = NCI Yeast Anticancer Drug Screen. Data for the rad50 strain (AID 155);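 also: 0% = growth of vehicle-only cultures of the same strain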; details: S. cerevisiae rad50 strain growth inhibition, hits give high values
Summary of the method: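 Inhibition values express reduced yeast growth in compound-treated cultures relative to vehicle-treated controls.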

[5] = NCI Yeast Anticancer Drug Screen. Data for the mec2-1 strain (AID 157); details: S. cerevisiae mec2-1 strain, hits give high values
Summary of the method: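 Each compound was tested on mec2-1 yeast, a strain altered in DNA damage repair or cell cycle control. Growth inhibition is reported relative to vehicle.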

[6] = NCI Yeast Anticancer Drug Screen. Data for the rad14 strain (AID 159);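 also: 0% = growth of vehicle-treated control cultures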; details: S. cerevisiae rad14 strain growth inhibition, hits give high values
Summary of the method: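 A mutant yeast strain defective in DNA damage repair is treated with compound; inhibition of its growth is scored against untreated, vehicle-exposed cultures.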

[7] = NCI Yeast Anticancer Drug Screen. Data for the sgs1 mgt1 strain (AID 161);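 also: 0% = growth of cultures given vehicle only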; details: S. cerevisiae sgs1 mgt1 strain, hits give high values
Summary of the method: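 Inhibition of yeast growth, normalised to vehicle-treated controls, is reported for a strain bearing genetic alterations in DNA damage repair.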

[8] = NCI Yeast Anticancer Drug Screen. Data for the CLN2oe strain (AID 163);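 also: 0% = growth of vehicle-only control cultures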; details: S. cerevisiae CLN2oe strain, hits give high values
Summary of the method: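 First, the altered yeast strain was treated with each compound; second, its growth was measured; finally, inhibition was derived by comparison with vehicle controls.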

[9] = NCI Yeast Anticancer Drug Screen. Data for the cln2 rad14 strain (AID 165);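 also: 0% = growth equal to vehicle treated cultures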; details: S. cerevisiae cln2 rad14 strain, hits give high values
Summary of the method: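 Test compounds were added to cln2 rad14 yeast cultures; inhibition of growth was then determined by comparison with vehicle treatment.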

[10] = NCI Yeast Anticancer Drug Screen. Data for the bub3 strain (AID 167); details: S. cerevisiae bub3 mutant strain, hits give high values
Summary of the method: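 Steps: expose the mutant yeast strain to compound; grow alongside vehicle-treated cultures; measure growth; express inhibition against the vehicle cultures.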

[11] = NCI Yeast Anticancer Drug Screen. Data for the wt2 strain (AID 169);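 also: 0% = growth of vehicle-treated yeast cultures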; details: S. cerevisiae wt2 strain growth inhibition, hits give high values
Summary of the method: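 The panel's yeast strains carry defined changes in DNA repair or cell cycle genes. Each strain is grown with compound, and growth loss is scored relative to vehicle.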

[12] = NCI Yeast Anticancer Drug Screen. Data for the mlh1 strain (AID 171);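 also: 0% = growth of vehicle-treated control cultures of the same strain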; details: S. cerevisiae mlh1 strain growth inhibition, hits give high values
Summary of the method: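 Inhibition values reflect reduced yeast growth in the presence of compound, referenced to vehicle controls, using a strain chosen for its alteration in DNA repair or cell cycle control.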

[13] = NCI Yeast Anticancer Drug Screen. Data for the sgs1 strain (AID 173);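 also: 0% = growth of vehicle-only control cultures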; details: S. cerevisiae sgs1 mutant, hits give high values
Summary of the method: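 Vehicle-treated cultures served as reference for growth inhibition of a yeast strain altered in DNA damage repair or cell cycle control after compound exposure.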

[14] = NCI Yeast Anticancer Drug Screen. Data for the mlh1 rad18 strain (AID 175); details: S. cerevisiae mlh1 rad18 strain growth inhibition, hits give high values
Summary of the method: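 Inhibition values reflect reduced growth of mutant yeast versus vehicle-treated controls following compound exposure; the mutations affect DNA damage repair.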

[15] = NCI Yeast Anticancer Drug Screen. Data for the rad18 strain (AID 177); details: S. cerevisiae rad18 mutant growth inhibition, hits give high values
Summary of the method: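 Steps: expose repair-mutant yeast to compound; measure growth; express as inhibition relative to vehicle control.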

[16] = at 5.0 µM (retest, dose inferred, filed as 0.5)
[17] = at 50.0 µM (retest, dose inferred, filed as 5.0)

Measured: growth inhibition

CCCCCCCSCC1C(=O)C23C(O)C1CCC2C12COC3(O)C(O)C1C(C)(C)CCC2O (stereo not drawn)
inactive: [1]; at 1.2 µM 13% | [1]; at 3.7 µM 14% | [2]; at 1.2 µM 16% | [2]; at 3.7 µM 5% | [3]; at 1.2 µM 20% | [3]; at 3.7 µM 20% | [4]; at 1.2 µM 13% | [4]; at 3.7 µM 16% | [4]; [16] -12% | [4]; at 11.0 µM 66% | [5]; at 1.2 µM 23% | [5]; at 3.7 µM 15% | [5]; [16] 2% | [5]; at 11.0 µM 67% | [6]; at 1.2 µM -9% | [6]; at 3.7 µM 5% | [7]; [16] 28% | [8]; at 1.2 µM 19% | [8]; at 3.7 µM 6% | [9]; [16] 54% | [10]; at 1.2 µM 4% | [10]; at 3.7 µM 9% | [10]; [16] 65% | [11]; at 1.2 µM 14% | [11]; at 3.7 µM 0% | [11]; at 11.0 µM 67% | [12]; at 1.2 µM -1% | [12]; at 3.7 µM 23% | [13]; at 1.2 µM 26% | [13]; at 3.7 µM 19% | [14]; [16] 50% | [15]; at 1.2 µM -1% | [15]; at 3.7 µM 2%
active: [1]; at 11.0 µM 71% | [1]; at 33.0 µM 94% | [1]; at 100.0 µM 85% | [2]; at 11.0 µM 82% | [2]; at 33.0 µM 95% | [2]; at 100.0 µM 90% | [3]; at 11.0 µM 88% | [3]; at 33.0 µM 96% | [3]; at 100.0 µM 89% | [4]; at 33.0 µM 93% | [4]; [17] 74% | [4]; at 50.0 µM 87.5% | [4]; at 100.0 µM 81% | [5]; at 33.0 µM 94% | [5]; [17] 97% | [5]; at 50.0 µM 88.2% | [5]; at 100.0 µM 87% | [6]; at 11.0 µM 84% | [6]; at 33.0 µM 95% | [6]; at 100.0 µM 91% | [7]; [17] 95% | [7]; at 50.0 µM 87.8% | [8]; at 11.0 µM 89% | [8]; at 33.0 µM 97% | [8]; at 100.0 µM 91% | [9]; [17] 97% | [9]; at 50.0 µM 85.8% | [10]; at 11.0 µM 78% | [10]; at 33.0 µM 94% | [10]; [17] 97% | [10]; at 50.0 µM 86.2% | [10]; at 100.0 µM 90% | [11]; at 33.0 µM 95% | [11]; at 100.0 µM 93% | [12]; at 11.0 µM 93% | [12]; at 33.0 µM 95% | [12]; at 100.0 µM 91% | [13]; at 11.0 µM 89% | [13]; at 33.0 µM 95% | [13]; at 100.0 µM 84% | [14]; [17] 94% | [14]; at 50.0 µM 88.8% | [15]; at 11.0 µM 89% | [15]; at 33.0 µM 94% | [15]; at 100.0 µM 87%
